DAX1 inh-1 = blocks DAX1 repression of SF-1 activated StAR promoter; HEK293T StAR-luciferase reporter, SF-1/DAX-1 repression relief; inhibition, % at 6.8 µM; hit rate 1.1% among 370,000;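 active means inhibition above the mean over all tested compounds plus 3 SD, cut at about 3.6% in these data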;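 further: 0% = DAX-1 cells with DMSO and 100% = cells lacking DAX-1 with DMSO; higher inhibition means more luminescence from relief of DAX-1 repression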
DAX1 inh-2 = inhibitors of human orphan nuclear receptor DAX1 (NR0B1) | HEK293 Gal4-DAX1 luciferase reporter, luminescence | hit rate 0.99% among 340,000 | P51843 | inhibition, % at 6.75 µM;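 active means inhibition above the mean over all tested compounds plus 3 SD, cut at about 4.2% in these data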;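 further: 0% = DAX1-transfected cells with DMSO and 100% = empty-vector control cells with DMSO; inhibition shows as a rise in luminescence from relieved DAX1 repression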
Target sequence (P51843 207-470 limits assumed): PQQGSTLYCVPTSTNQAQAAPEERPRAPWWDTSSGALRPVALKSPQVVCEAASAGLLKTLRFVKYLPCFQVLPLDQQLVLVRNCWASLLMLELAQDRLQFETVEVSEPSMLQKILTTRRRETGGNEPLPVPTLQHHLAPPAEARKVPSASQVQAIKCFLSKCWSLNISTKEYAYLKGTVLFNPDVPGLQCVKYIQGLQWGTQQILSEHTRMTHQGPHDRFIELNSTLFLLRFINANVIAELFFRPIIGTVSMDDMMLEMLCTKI
hcDAF-12 act = activates DAF-12 receptor from parasite H. contortus | AID 652067 | hit rate 1.4% among 370,000 | activation, % at 6.8 µM | HEK293 hcDAF-12 lit1-tk-luc reporter, luminescence; 0% DMSO, 100% Δ7-dafachronic acid;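 active means activation above the mean of all tested compounds plus 3 SD, cut at about 5.5% in these data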;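 further: 100% = response to 3 µM Δ7-dafachronic acid high control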
ssDAF12 agonist = S. stercoralis DAF-12 activation, primary screen; HEK293 ssDAF-12/GRIP1 lit1-tk-luc reporter, luminescence; % of 3 µM dafachronic acid response; hit rate 1% among 370,000; activation, % at 6.8 µM;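 active means activation above the mean over all tested compounds plus 3 SD, cut at about 0.9% in these data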;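 further: 0% = DMSO-only wells and 100% = 3 µM delta7-dafachronic acid wells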
hgDAF-12 ag = activates the H. glycines DAF-12 receptor ligand-binding domain; hit rate 1.8% among 370,000; HEK293 GAL4-hgDAF12 UAS-luciferase reporter, agonist luminescence; normalized to butyrate control; activation, % at 6.8 µM;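 active means activation above a cutoff set at the mean of all screened compounds plus 3 SD, cut at about 10% in these data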;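 further: 0% = DMSO wells and 100% = sodium butyrate wells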
* marks the source's active call; other numbers are inactive results; nt = no result shown. In the library only some 4.1% were active in any assay of this set; here they are far more common.

SMILES	DAX1 inh-1	DAX1 inh-2	hcDAF-12 act	ssDAF12 agonist	hgDAF-12 ag
S=C(Nc1cccnc1)N1CCc2ccccc21	0	0	6.4*	0	2
CN(C)CCCNc1nc2cc(-c3ccc4c(ccn4C)c3)sc2c(=O)n1C	2	nt	3	-1	12*
Cc1cc(=O)nc2c3ccccc3n(CC(=O)NCCCN3CCCC3=O)n12	1	1	6.0*	0	3
c1ccc(Oc2ccc(-c3ccn[nH]3)cc2)cc1	1	4.6*	3	1	8
c1ccc(-c2nnc(-c3ccccc3)o2)cc1	3	4.6*	5.9*	1.2*	12*
COc1ccc(-c2nc(Cn3c(SCc4ccc(C)cc4)nc4ccncc43)c(C)o2)cc1OC	1	0	3	-1	12*
COc1ccc(C(=O)c2ccccc2)cc1	1	2	2	16*	0
O=c1c(/C=C(\O)c2ccc(F)cc2)nc2ccccc2n1-c1ccccc1	0	0	-2	-1	0
O=C(Nc1cnc2ccccn2c1=O)c1ccc(F)cc1	1	3	1	0	11*
CC(=O)c1sc(NC(=O)c2cccs2)nc1C	0	2	-1	-1	2
CCOc1ccc(S(=O)(=O)NN=C(C)c2cccnc2)cc1	1	0	-1	0	0
CCc1ccc(N2CC(C(=O)Nc3nc4ccc(S(C)(=O)=O)cc4s3)CC2=O)cc1 (stereo not drawn)	-1	0	0	-1	2
CCCCOc1ccc(C(=O)N(C)CC(=O)Nc2ccc(C)cc2)cc1	0	-1	4	0	0
O=C(NC1CCCCN(Cc2ccc(Cl)cc2)C1=O)C1C2CC3CC(C2)CC1C3 (stereo not drawn)	0	nt	-2	0	-3
NC(=O)/C(=C/c1ccc2c(c1)OCO2)NC(=O)c1ccco1	0	2	-1	-1	5
O=C(CN1CCCCCC1)Nc1ccc([N+](=O)[O-])cc1Br	0	-1	-1	-1	3
COc1ccc(-n2c(SCC(=O)Nc3cc(C(=O)O)ccc3C)nc3ccccc3c2=O)cc1Cl	-1	0	-2	-2	-2
O=C(NCCN1CCC(n2c(=O)[nH]c3cc(Cl)ccc32)CC1)c1ccc(F)cc1	1	nt	1	-1	1
Cc1cc(NC(=O)c2ccc(NS(=O)(=O)c3ccccc3F)cc2)no1	1	nt	0	-1	-1
O=C(NCCc1ccccc1)c1cccs1	3	1	3	1	11*
Cc1ccccc1NC(=O)/C=C/c1cccs1	3	0	2	-1	13*
C=CCN1C(=O)[C@@H](CC(=O)NCCCN2CCCC2=O)[C@]2(C(=O)OC)CCCCC=C12	0	nt	-1	-1	0
Cc1sc2ncnc(OCC(=O)N3CCN(C(=O)c4ccco4)CC3)c2c1C	-1	5.7*	-1	-1	2
O=C(NNc1nc2ccccc2nc1C(F)(F)F)c1ccccc1	0	0	-1	-1	-1
Cn1c(O)c(N=NC(=O)CNC(=O)c2ccco2)c2ccccc21	-1	-1	1	0	0
SMILES	DAX1 inh-1	DAX1 inh-2	hcDAF-12 act	ssDAF12 agonist	hgDAF-12 ag
CC(=O)Nc1ccc(S(=O)(=O)NCCC(=O)N2CCC(Cc3ccccc3)CC2)cc1	-1	-1	-2	-1	2
COc1cccc(C(=O)N(C)Cc2c(C)nn(C3CCS(=O)(=O)C3)c2C)c1 (stereo not drawn)	0	0	-2	-2	3
CCN(CC)C(=O)[C@H]1CC(CC(=O)NCC23CC4CC(CC(C4)C2)C3)C(=O)N2CCc3c([nH]c4ccc(OC)cc34)[C@]12C (stereo partly drawn)	0	-1	-2	-1	1
CCOC(=O)[C@]12CCCCC/C=C\1N(CCc1ccc(Cl)cc1)C(=O)[C@H]2CC(=O)N1CCN(C(=O)C2CC2)CC1	-1	nt	-1	-1	-3
O=C(Nc1nnc(/C=C/c2ccccc2)s1)c1ccco1	0	-1	0	1.6*	5
CCCCCc1nnc(NC(=O)CN2C(=O)C3CCCCC3C2=O)s1 (stereo not drawn)	0	1	-1	-1	4
Cc1ccc(C(=O)/C=C/c2cn(CN3CCN(C)CC3)c3ccccc23)cc1	2	0	1	0	13*
C/C(=N\NC(=O)c1cccs1)c1ccc2ccccc2c1	2	4	3	-1	11*
CC(=O)N1CCOc2cc(S(=O)(=O)NCc3ccc(F)cc3)c(C)cc21	0	5.6*	-2	-1	0
O=S(=O)(Nc1nc2ccccc2nc1N1CCc2ccccc2C1)c1ccc(Br)cc1	5.8*	-1	22*	2.4*	16*
Oc1ccc(Cl)cc1N=Nc1ccccc1	0	0	-2	-1	3
COc1ccc(OC)c(S(=O)(=O)NC2CCCCNC2=O)c1 (stereo not drawn)	0	0	0	-1	-1
CCOCCCNC(=O)C(Cc1ccccc1)NS(=O)(=O)c1cccc2nsnc12 (stereo not drawn)	0	4.5*	-1	-1	0
O=C(Nc1ccccc1)c1cc([N+](=O)[O-])ccc1Cl	-1	0	5.8*	0	0
CC1(C)C2CC[C@]3(C)C(CC=C4[C@@H]5C[C@@](C)(CO)[C@@H](O)C[C@]56C[C@@H](OC6=O)[C@]43C)[C@@]2(C)CC[C@@H]1O (stereo partly drawn)	0	5.5*	-1	-2	1
Cc1ccc(S(=O)(=O)N2CCOCC2)cc1C(=O)N1c2ccccc2Sc2ccccc21	0	0	0	-1	-2
N#Cc1ccccc1COC(=O)c1cc(=O)c2ccccc2o1	0	2	6.4*	-1	2
C=CC[C@@H](CC(=O)N(CCO)Cc1ccccc1)C(=O)N[C@@H](C)COC(=O)[C@@H](CC=C)Cc1ccc(F)cc1	-1	0	-3	-2	-4
CC1=NN(c2ccccc2)C(=O)C1c1ccccc1 (stereo not drawn)	-1	-1	-2	-1	0
CC(Sc1nnc(-c2cccnc2)n1-c1ccccc1F)C(=O)N1CCCc2ccccc21 (stereo not drawn)	0	nt	0	-1	1
Cc1ccc(N2C(=O)c3ccccc3C2Nc2ccccc2F)nc1 (stereo not drawn)	0	0	-1	-1	13*
Cc1c(-c2nc(-c3ccc(C(C)(C)C)cc3)no2)n(C)oc1=O	3	-1	5.7*	2.1*	12*
CCCn1nnc(NC(=O)c2cccc(Cl)c2)n1	0	0	2	0	4
COc1ccccc1C(CNC(=O)c1cc(C)nc2ccccc12)N(C)C (stereo not drawn)	0	1	0	-1	-2
O=[N+]([O-])c1ccc(NN=CCCc2ccccc2)nc1	1	1	1	0	13*
COc1ccccc1OC(=O)c1ccc(S(=O)(=O)N(C)C)cc1	0	5.2*	-1	-1	3

Screening results: PubChem, The Scripps Research Institute Molecular Screening Center
